Assay results as given in the supplement of paper PMC4723716.

System: Plasmodium falciparum NF54 gametocytes
Test: viability index relative to DMSO control (fraction); higher = less gametocyte killing
Details: 12.5 µM, incubation time: 72 h
Procedure, shortened: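 In 384-well plates, compound at 12.5 µM was incubated for 72 hr at 37°C under low oxygen with P. falciparum NF54 gametocytes of each stage (I–V) at 0.50% gametocytemia and 1.25% hematocrit in 40 µl of serum-containing medium. Staining used 5 µl of 5 µM MitoTracker Red CMXRos for 20 min, then 5 µl was moved into 40 µl of 500 nM dye in serum-free medium and imaged after 30 min. Dividing the gametocyte particle count by the plate mean of solvent-only wells gave the viability index.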

[1] = gametocyte stage: Stage I viability index
[2] = gametocyte stage: Stage II viability index
[3] = gametocyte stage: Stage III viability index
[4] = gametocyte stage: Stage IV viability index
[5] = gametocyte stage: Stage V viability index

Structure (SMILES)	viability index [1]	viability index [2]	viability index [3]	viability index [4]	viability index [5]
OCCNc1nc(Nc2ccc(Cl)c(Cl)c2)nc2ccccc12	0.0254	0.246	0.665	0.484	0.442
O=c1nc(C=Cc2ccc(Cl)cc2)oc2ccccc12	0.874	1.01	1	0.866	0.989
COc1ccccc1N=C1C(=O)c2ccccc2C(O)=C1N1CCCCC1	0.0188	0.0203	0.0297	0.0699	0.0879
OC(Cn1nnc2ccccc21)Cn1c2ccc(Br)cc2c2cc(Br)ccc21 (stereo not given)	0.634	0.684	1.04	0.972	1.21
O=C(NCC(c1ccsc1)N1CCCCCC1)c1ccc(C(F)(F)F)cc1 (stereo not given)	0.653	0.881	0.843	0.9	0.725
CC(C)OCc1cc(CN2CCN(c3cccc(Cl)c3)CC2)c(O)c2ncccc12	0.00331	0.0328	0.0297	0.0243	0.011
Cc1ccc(-c2cc3nc4c(c(O)n3n2)CCCC4)cc1	0.537	0.804	0.894	0.766	0.857
Cc1cc(Nc2ccc(C)c(Cl)c2)n2nc(C(F)(F)F)nc2n1	0.881	1.23	0.983	1.08	0.945
CCN(CC)S(=O)(=O)c1ccc(-c2csc(Nc3ccc(C)c(C)c3)n2)cc1	0.544	0.506	0.532	0.733	0.352
CC(NCc1ccccc1)c1cc(Cl)ccc1O (stereo not given)	0.0221	0.121	0.44	0.574	0.923
Cn1c(=O)n(C)c2cc(CNCCNc3ccnc4cc(Cl)ccc34)ccc21	0.49	0.57	0.597	0.75	0.494
CC(=O)Nc1nnc(SCc2c(C)cc(C(C)(C)C)cc2C)s1	0.854	0.701	0.894	0.793	0.912
CC1CC2=C(CC1CNCCCN(C)C)C(C)(C)CCC2 (stereo not given)	0.383	0.362	0.48	0.468	0.312
COc1ccc(C2N(C)c3ccccc3N2C)cc1	0.939	0.93	1.01	0.964	1.07
Cc1cc(N2CCCC2)nc(Nc2ccc(NC(=O)CCc3ccccc3)cc2)n1	0.0734	0.0508	0.261	0.345	0.13
CCCCOc1ccc(C(=O)Nc2cc(C)on2)cc1	1.02	0.815	0.973	0.942	0.78
FC(F)(F)c1cccc(Nc2nc3ccccc3nc2Nc2cccc(C(F)(F)F)c2)c1	0.0175	0.0233	0.0149	0.00633	0.0649
Nc1ccc(-c2nc3cc(Cc4ccc5[nH]c(-c6ccc(N)cc6)nc5c4)ccc3[nH]2)cc1	0.0227	0.00833	0.0204	0.0127	0
COc1cc(C(=O)Nc2ccc(-c3nc4ccccc4[nH]3)cc2)cc(OC)c1OC	0.0918	0.595	1.01	0.968	0.701
CC(C)(C)CC(C)(C)NCC(O)COc1ccc2c(c1)CCC2 (stereo not given)	0.221	0.273	0.615	0.666	0.462
OC1CCCCC1C1(NC(=S)Nc2ccccc2)CCCCC1 (stereo not given)	0.24	0.184	0.0868	0.108	0.247
COc1ccc2nc(N)nc(C)c2c1	0.353	0.614	0.685	0.959	1.04
CCOC(=O)c1ccc2nc(-c3ccccc3)cc(O)c2c1	0.606	0.719	0.761	0.757	1.12
O=C(Nc1ccc(Cl)cc1C(=O)Nc1ccncc1)c1ccc(Cl)cc1Cl	0.139	0.589	0.935	0.927	0.637
Cc1ccc2cc3c(N)c4c(C)ccc(C)c4nc3nc2c1	0.0542	0.005	0.0231	0.00316	0.026
COc1ccc(C2C(C(=O)Nc3cccc(OC)c3)c3ccccc3C(=O)N2C2CCCCC2)cc1 (stereo not given)	0.0691	0.0974	0.488	0.551	0.519
Cc1cccc(Nc2nc(N)c3ccccc3n2)c1	0.0785	0.635	0.948	0.854	0.692
